# From article PMC7862700, “An all-to-all approach to the identification of sequence-specific readers for epigenetic DNA modifications on cytosine”
# What was measured:
# Assay in all cases: DAPPL (digital affinity profiling via proximity ligation, sequencing); 10 mM Tris-HCl pH 7.5, 50 mM NaCl, 1 mM DTT, 4% glycerol, room temperature, 30 min; GST-TFs on glutathione beads, 16-mer random dsDNA library, 0.1% formaldehyde crosslink after washing; high values mean tight binding
# FLI1 = target: T1, FLI1 (Homo sapiens, UniProt Q01543 1-452); conditions: protein: recombinant; tags: N-terminal GST; dsDNA, one strand shown
# T1 sequence: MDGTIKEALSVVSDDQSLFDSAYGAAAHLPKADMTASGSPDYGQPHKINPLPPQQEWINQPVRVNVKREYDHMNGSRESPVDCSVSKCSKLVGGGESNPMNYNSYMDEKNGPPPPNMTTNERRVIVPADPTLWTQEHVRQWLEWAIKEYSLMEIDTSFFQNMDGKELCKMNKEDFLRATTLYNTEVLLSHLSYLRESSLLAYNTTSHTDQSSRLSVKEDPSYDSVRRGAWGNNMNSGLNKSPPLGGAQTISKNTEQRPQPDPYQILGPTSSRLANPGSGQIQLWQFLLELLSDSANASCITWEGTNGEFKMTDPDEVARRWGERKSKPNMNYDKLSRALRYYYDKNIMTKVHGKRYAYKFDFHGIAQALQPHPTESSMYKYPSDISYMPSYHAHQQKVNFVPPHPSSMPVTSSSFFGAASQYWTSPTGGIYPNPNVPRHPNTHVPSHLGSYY
# Outline: (§1)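 Each value of binding signal is a hexamer's read frequency for a factor divided by the same hexamer's frequency in the tag-only sample. Barcoded, bead-captured GST fusions of human transcription factors made in yeast were pooled with that sample and incubated with 200 nmole of a random double-stranded 16-mer DNA library in Tris/NaCl/DTT/glycerol buffer at room temperature for 30 min. Washing, 0.1% formaldehyde crosslinking, proximity ligation, PCR and Illumina NextSeq500 sequencing followed.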
# ELK1 = target: T2, ELK1 (Homo sapiens, UniProt P19419 1-428); conditions: protein: recombinant; tags: N-terminal GST; dsDNA, one strand shown
# T2 sequence: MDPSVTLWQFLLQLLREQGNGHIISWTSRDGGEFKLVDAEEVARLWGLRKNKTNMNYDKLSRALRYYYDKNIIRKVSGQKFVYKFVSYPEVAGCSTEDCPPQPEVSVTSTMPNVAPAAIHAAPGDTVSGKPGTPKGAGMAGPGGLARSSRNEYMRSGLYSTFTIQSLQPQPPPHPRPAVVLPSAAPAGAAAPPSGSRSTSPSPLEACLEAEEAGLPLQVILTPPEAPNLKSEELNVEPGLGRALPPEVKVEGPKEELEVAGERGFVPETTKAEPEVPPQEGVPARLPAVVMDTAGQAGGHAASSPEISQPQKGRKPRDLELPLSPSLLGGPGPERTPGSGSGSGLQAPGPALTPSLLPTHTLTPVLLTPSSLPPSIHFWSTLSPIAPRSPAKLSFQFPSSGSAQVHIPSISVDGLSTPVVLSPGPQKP
# Outline: as §1
# GABPA = target: T3, GABPA (Homo sapiens, UniProt Q06546 1-454); conditions: protein: recombinant; tags: N-terminal GST; dsDNA, one strand shown
# T3 sequence: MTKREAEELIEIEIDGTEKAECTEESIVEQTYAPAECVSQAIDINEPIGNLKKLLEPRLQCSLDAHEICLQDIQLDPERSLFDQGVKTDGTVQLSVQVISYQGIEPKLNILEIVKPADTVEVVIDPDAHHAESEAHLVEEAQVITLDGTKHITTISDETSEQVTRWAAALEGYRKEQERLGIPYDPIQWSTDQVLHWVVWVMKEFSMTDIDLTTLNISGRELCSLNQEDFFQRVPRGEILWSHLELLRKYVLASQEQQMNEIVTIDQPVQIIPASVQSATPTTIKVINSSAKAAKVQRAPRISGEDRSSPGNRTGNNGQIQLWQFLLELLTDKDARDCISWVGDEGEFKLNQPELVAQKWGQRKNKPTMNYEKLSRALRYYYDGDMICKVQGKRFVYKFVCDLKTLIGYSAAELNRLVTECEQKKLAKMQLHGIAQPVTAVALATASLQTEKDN
# Outline: as §1
# ERG = target: T4, ERG (Homo sapiens, UniProt P11308 1-479); conditions: protein: recombinant; tags: N-terminal GST; dsDNA, one strand shown
# T4 sequence: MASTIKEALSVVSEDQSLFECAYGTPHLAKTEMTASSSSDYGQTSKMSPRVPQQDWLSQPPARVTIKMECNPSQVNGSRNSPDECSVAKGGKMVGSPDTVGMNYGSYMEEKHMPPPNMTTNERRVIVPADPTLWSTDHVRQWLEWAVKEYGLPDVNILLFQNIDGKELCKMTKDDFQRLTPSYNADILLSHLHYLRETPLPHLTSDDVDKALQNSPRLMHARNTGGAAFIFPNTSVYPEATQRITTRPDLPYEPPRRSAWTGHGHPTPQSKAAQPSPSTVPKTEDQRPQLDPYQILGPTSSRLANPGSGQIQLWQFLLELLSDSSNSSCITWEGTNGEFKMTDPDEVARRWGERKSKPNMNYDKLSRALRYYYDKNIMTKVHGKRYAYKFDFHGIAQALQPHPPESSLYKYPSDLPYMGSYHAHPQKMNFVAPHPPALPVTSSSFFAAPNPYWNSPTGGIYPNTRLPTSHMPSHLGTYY
# Outline: as §1
# ELF1 = ELF1 (Homo sapiens, UniProt P32519 1-619); conditions: protein: recombinant; tags: N-terminal GST; dsDNA, one strand shown
# Sequence of ELF1 (P32519 whole entry): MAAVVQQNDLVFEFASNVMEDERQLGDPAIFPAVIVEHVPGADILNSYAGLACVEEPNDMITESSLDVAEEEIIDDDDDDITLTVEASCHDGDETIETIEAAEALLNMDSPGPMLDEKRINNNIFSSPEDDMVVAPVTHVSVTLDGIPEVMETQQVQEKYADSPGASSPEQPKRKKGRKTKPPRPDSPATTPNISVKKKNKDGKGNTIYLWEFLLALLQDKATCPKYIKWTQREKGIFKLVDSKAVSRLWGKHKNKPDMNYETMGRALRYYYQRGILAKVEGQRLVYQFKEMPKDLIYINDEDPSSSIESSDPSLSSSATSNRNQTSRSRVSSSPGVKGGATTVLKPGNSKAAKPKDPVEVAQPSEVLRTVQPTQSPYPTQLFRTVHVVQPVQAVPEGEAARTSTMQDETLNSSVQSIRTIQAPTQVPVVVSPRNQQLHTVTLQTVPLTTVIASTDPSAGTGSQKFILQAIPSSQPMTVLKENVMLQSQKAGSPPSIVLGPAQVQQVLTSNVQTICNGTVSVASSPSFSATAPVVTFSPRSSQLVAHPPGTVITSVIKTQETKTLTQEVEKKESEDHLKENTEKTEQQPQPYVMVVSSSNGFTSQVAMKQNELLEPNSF
# Outline: as §1
# EHF = target: T5, EHF (Homo sapiens, UniProt Q9NZC4 1-300); conditions: protein: recombinant; tags: N-terminal GST; dsDNA, one strand shown
# T5 sequence: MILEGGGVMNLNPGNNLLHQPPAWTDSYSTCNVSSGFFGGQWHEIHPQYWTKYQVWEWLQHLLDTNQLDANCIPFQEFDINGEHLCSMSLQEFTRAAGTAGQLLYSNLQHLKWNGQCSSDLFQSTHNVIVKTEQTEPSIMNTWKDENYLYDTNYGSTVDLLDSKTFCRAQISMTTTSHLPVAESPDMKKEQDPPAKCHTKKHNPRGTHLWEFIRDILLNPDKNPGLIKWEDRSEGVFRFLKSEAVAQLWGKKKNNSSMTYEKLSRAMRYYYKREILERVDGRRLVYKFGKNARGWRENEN
# Outline: as §1
# SPI1 = SPI1 (Homo sapiens, UniProt P17947 1-270); conditions: protein: recombinant; tags: N-terminal GST; dsDNA, one strand shown
# Outline: as §1
# SPIB = SPIB (Homo sapiens, UniProt Q01892 1-262); conditions: protein: recombinant; tags: N-terminal GST; dsDNA, one strand shown
# Sequence of SPIB (Q01892 whole entry): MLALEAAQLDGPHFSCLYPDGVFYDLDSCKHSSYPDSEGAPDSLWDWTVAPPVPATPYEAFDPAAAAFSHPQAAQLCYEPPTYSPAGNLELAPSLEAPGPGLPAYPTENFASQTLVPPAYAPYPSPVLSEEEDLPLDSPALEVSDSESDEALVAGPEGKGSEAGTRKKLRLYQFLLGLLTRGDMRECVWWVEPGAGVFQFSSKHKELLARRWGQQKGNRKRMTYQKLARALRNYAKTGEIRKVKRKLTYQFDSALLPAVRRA
# Outline: as §1
# ELK3 = target: T6, ELK3 (Homo sapiens, UniProt P41970 1-407); conditions: protein: recombinant; tags: N-terminal GST; dsDNA, one strand shown
# T6 sequence: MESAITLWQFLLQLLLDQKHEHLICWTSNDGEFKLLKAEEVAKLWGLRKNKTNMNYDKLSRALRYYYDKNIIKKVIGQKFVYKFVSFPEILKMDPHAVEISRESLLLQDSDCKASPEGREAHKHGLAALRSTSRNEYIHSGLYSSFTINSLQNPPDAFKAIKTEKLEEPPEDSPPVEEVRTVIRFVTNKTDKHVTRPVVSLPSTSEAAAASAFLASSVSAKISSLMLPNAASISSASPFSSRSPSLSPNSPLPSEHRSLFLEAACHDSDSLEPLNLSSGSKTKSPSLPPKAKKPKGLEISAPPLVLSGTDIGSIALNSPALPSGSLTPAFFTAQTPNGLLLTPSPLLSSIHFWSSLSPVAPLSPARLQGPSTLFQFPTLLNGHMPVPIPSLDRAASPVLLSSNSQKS
# Outline: as §1
# FEV = target: T7, FEV (Homo sapiens, UniProt Q99581 1-238); conditions: protein: recombinant; tags: N-terminal GST; dsDNA, one strand shown
# T7 sequence: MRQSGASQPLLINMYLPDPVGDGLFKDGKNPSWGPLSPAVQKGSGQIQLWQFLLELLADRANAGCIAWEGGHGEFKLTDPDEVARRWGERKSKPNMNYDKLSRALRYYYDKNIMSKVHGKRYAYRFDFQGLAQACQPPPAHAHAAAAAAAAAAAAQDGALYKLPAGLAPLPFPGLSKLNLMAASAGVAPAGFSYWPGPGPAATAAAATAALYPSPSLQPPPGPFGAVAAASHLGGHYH
# Outline: as §1
# ETV5 = ETV5 (Homo sapiens, UniProt P41161 1-510); conditions: protein: recombinant; tags: N-terminal GST; dsDNA, one strand shown
# Sequence of ETV5 (P41161 whole entry): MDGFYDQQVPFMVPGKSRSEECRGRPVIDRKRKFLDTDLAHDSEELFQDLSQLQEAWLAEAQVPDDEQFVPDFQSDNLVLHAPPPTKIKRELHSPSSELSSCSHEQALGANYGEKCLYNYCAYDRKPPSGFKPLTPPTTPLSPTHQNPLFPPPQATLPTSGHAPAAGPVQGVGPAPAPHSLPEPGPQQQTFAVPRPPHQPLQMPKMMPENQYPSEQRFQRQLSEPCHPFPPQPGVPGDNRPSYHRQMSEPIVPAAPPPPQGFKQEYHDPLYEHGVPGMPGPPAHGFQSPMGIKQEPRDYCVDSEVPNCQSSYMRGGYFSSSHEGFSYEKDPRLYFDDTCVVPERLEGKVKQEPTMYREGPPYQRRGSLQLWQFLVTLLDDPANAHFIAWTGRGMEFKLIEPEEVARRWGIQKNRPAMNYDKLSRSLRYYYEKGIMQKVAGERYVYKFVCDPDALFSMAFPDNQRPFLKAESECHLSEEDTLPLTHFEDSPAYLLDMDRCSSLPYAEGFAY
# Outline: as §1
# HSF1 = HSF1 (Homo sapiens, UniProt Q00613 1-529); conditions: protein: recombinant; tags: N-terminal GST; chain copies: 3; dsDNA, one strand shown
# Sequence of HSF1 (Q00613 whole entry): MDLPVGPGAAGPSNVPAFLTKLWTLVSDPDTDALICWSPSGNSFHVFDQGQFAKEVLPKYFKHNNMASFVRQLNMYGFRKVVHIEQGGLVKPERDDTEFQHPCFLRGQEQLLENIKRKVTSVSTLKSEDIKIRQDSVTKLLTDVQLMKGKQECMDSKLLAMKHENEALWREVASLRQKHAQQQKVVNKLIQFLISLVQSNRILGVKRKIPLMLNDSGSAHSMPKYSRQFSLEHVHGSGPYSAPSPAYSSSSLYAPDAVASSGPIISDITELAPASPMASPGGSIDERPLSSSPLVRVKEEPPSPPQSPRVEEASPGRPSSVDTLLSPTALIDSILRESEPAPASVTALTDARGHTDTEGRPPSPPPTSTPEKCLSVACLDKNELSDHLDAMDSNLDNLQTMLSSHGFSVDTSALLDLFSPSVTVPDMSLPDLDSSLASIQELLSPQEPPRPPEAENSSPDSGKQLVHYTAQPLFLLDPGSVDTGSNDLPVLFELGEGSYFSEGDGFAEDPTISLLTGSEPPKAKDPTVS
# Outline: as §1
# SPIC = target: T8, SPIC (Homo sapiens, UniProt Q8N5J4 1-248); conditions: protein: recombinant; tags: N-terminal GST; dsDNA, one strand shown
# T8 sequence: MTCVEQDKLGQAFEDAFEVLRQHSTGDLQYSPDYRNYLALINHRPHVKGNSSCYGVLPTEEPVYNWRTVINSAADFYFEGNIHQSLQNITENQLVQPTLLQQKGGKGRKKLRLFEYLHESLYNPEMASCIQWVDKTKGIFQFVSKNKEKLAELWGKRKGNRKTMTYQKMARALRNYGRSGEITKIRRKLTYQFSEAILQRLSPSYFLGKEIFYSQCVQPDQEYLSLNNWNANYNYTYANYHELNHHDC
# Outline: as §1
# ELF4 = ELF4 (Homo sapiens, UniProt Q99607 1-663); conditions: protein: recombinant; tags: N-terminal GST; dsDNA, one strand shown
# Sequence of ELF4 (Q99607 whole entry): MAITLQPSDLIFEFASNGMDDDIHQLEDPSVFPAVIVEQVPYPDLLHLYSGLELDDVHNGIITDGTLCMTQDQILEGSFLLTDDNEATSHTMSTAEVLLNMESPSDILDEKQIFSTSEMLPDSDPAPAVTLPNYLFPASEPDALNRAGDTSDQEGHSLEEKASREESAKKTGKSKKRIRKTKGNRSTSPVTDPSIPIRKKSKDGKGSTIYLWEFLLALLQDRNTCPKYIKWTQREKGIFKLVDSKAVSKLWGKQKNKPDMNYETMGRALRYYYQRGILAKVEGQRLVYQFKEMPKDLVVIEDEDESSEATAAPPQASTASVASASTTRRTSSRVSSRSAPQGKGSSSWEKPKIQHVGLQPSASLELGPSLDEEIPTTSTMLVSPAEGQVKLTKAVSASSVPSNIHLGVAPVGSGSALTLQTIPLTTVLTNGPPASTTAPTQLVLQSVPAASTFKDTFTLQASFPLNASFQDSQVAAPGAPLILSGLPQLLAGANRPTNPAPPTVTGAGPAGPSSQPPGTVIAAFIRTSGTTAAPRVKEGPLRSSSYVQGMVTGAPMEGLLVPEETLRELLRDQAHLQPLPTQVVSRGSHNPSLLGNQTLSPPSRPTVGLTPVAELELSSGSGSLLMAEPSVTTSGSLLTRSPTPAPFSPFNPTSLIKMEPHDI
# Outline: as §1
# ELK4 = target: T9, ELK4 (Homo sapiens, UniProt P28324-2 1-405); conditions: protein: recombinant; tags: N-terminal GST; dsDNA, one strand shown
# T9 sequence: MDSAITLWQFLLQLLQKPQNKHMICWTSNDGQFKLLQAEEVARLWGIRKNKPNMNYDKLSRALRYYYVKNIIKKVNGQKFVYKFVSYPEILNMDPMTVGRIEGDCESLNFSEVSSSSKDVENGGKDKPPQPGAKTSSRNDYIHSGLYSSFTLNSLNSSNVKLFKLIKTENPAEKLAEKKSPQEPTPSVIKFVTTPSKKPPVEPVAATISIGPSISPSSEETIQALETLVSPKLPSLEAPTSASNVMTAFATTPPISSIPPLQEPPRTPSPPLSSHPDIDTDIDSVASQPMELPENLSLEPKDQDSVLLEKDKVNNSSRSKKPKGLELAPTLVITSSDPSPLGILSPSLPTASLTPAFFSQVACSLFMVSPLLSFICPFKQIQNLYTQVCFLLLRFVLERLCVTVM
# Outline: as §1
# ETV2 = target: T10, ETV2 (Homo sapiens, UniProt O00321 1-342); conditions: protein: recombinant; tags: N-terminal GST; dsDNA, one strand shown
# T10 sequence: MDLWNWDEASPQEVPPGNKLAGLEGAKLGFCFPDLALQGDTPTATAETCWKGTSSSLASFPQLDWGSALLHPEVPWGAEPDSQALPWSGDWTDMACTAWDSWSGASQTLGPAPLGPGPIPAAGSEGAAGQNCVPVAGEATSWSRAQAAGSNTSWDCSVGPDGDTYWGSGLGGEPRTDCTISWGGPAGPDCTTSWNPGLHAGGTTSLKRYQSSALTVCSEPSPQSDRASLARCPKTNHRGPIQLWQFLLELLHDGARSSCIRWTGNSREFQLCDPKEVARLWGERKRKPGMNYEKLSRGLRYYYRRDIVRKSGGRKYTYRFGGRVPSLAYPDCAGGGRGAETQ
# Outline: as §1
# ELF3 = target: T11, ELF3 (Homo sapiens, UniProt P78545 1-371); conditions: protein: recombinant; tags: N-terminal GST; dsDNA, one strand shown
# T11 sequence: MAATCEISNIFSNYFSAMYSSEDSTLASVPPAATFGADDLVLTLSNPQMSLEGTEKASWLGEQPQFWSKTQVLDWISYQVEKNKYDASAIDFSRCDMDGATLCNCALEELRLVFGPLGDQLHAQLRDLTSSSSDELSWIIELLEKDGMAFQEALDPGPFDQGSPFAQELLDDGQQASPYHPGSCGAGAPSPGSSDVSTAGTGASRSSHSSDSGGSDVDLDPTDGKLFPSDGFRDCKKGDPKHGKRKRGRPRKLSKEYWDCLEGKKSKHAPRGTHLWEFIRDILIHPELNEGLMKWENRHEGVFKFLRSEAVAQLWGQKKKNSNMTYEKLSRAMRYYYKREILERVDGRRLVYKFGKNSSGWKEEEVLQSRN
# Outline: as §1
# CRX = CRX (Homo sapiens, UniProt O43186 1-299); conditions: protein: recombinant; tags: N-terminal GST; dsDNA, one strand shown
# Sequence of CRX (O43186 whole entry): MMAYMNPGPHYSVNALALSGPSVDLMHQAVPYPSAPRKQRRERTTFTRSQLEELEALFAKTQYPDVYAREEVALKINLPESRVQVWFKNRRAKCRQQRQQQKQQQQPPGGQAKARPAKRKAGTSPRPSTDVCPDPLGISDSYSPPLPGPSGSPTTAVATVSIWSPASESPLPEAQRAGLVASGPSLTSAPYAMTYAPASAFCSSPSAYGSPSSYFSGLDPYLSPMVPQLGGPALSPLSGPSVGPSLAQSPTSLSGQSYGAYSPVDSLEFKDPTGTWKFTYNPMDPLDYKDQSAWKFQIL
# Outline: as §1
# ETV1 = ETV1 (Homo sapiens, UniProt P50549 1-477); conditions: protein: recombinant; tags: N-terminal GST; dsDNA, one strand shown
# Sequence of ETV1 (P50549 whole entry): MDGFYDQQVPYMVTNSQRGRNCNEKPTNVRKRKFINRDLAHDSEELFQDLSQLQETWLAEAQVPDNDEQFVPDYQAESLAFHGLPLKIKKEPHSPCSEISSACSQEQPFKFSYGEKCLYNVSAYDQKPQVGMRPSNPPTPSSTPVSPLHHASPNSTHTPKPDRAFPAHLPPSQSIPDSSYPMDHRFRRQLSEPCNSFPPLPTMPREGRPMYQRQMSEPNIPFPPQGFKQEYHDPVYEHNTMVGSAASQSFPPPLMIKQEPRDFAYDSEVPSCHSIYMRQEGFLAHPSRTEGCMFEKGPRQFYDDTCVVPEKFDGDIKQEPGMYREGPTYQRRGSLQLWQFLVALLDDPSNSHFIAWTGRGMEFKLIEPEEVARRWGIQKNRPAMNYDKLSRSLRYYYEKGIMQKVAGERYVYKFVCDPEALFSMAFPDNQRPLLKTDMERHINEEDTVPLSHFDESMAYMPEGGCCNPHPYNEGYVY
# Outline: as §1
sequence,measurement,setting,value
ATTCCC,binding signal,FLI1,"1.37 fold enrichment (6-mer frequency, TF over GST control)"
same,binding signal,ELK1,"1.32 fold enrichment (6-mer frequency, TF over GST control)"
same,binding signal,GABPA,"1.38 fold enrichment (6-mer frequency, TF over GST control)"
same,binding signal,ERG,"1.3 fold enrichment (6-mer frequency, TF over GST control)"
same,binding signal,ELF1,"1.4 fold enrichment (6-mer frequency, TF over GST control)"
same,binding signal,EHF,"1.35 fold enrichment (6-mer frequency, TF over GST control)"
same,binding signal,SPI1,"1.34 fold enrichment (6-mer frequency, TF over GST control)"
same,binding signal,SPIB,"1.48 fold enrichment (6-mer frequency, TF over GST control)"
same,binding signal,ELK3,"1.44 fold enrichment (6-mer frequency, TF over GST control)"
same,binding signal,FEV,"1.42 fold enrichment (6-mer frequency, TF over GST control)"
same,binding signal,ETV5,"1.44 fold enrichment (6-mer frequency, TF over GST control)"
same,binding signal,HSF1,"1.61 fold enrichment (6-mer frequency, TF over GST control)"
same,binding signal,SPIC,"1.41 fold enrichment (6-mer frequency, TF over GST control)"
same,binding signal,ELF4,"1.47 fold enrichment (6-mer frequency, TF over GST control)"
same,binding signal,ELK4,"1.24 fold enrichment (6-mer frequency, TF over GST control)"
same,binding signal,ETV2,"1.42 fold enrichment (6-mer frequency, TF over GST control)"
same,binding signal,ELF3,"1.35 fold enrichment (6-mer frequency, TF over GST control)"
same,binding signal,CRX,"1.57 fold enrichment (6-mer frequency, TF over GST control)"
same,binding signal,ETV1,"1.4 fold enrichment (6-mer frequency, TF over GST control)"
